Assay outcomes from PubChem BioAssay.
HT1080 IDH1KD tx = kills HT-1080 cells with IDH1 knockdown; 2% of 360,000 active; HT-1080 IDH1 knockdown viability, ATP luminescence, 48 h; Potency, µM (highest dose often 46.1 µM), hits mostly cytotoxic
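After a 2 h attachment period, IDH1KD HT-1080 cells took pin-transferred compound for 48 h at 37 °C; ATP-based luminescence after 10 min room-temperature reagent incubation reported viability.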
HT1080-NT tox = kills 2HG-producing HT-1080-NT fibrosarcoma cells; HT-1080-NT fibrosarcoma viability, CellTiter-Glo ATP luminescence, 48 h; Potency, µM (doses to about 46.1 µM), most hits filed as cytotoxic; 1.6% of 360,000 active;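 further: NT is the 2HG producing partner of a matched IDH1 knockdown line; nearly all actives have a fitted effect of over 55% in size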
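Viability of the 2HG-overproducing fibrosarcoma line after 48 hours of compound exposure at 37 degrees C was determined by luminescence with CellTiter-Glo, and concentration-effect curves were then fitted and categorized.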
DT40 TDP1 no CPT = qHTS for Inhibitors of human tyrosyl-DNA phosphodiesterase 1 (TDP1): qHTS in cells in absence of CPT. DT40 Tdp1-/- hTDP1 cells, no CPT, ATP luminescence, 48 h. Potency, µM (titrated, usually from 46.2 µM), most hits filed as inhibitors. 15% of 420,000 active; further: nearly all actives have a fitted effect of over 55% in size
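Camptothecin absent (DMSO only). Human TDP1-complemented DT40 knockout cells, 400 cells/well, 37 °C for minimum 48 hr; ATP measured via CellTiter-Glo, 30 min dark incubation, luminescence.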
IL-1B inflam inh = inflammasome signaling inhibition, IL-1 beta readout; THP-1 LPS/ATP IL-1B secretion, AlphaLISA, 16 h; hits give low values; activity change, % at 57.5 µM; 4.7% of 360,000 active; in the data active means activity change below about -50%; inconclusive means mostly about -30% to -49%
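THP-1 cells pretreated 1 hr with compounds (up to 57.5 uM final), then stimulated with LPS (250 ng/mL final) plus ATP (1.25 mM final); secreted IL-1B measured by AlphaLISA after 16 hr, decreased signal indicating inhibition.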
DT40 TDP1 CPT = DT40-hTDP1 cell growth loss with CPT. chicken DT40 Tdp1-/-;hTDP1 cells + 20 nM CPT, ATP luminescence, 48 h. Potency, µM (doses to about 46.2 µM), actives largely listed as inhibitors. 12% of 420,000 active. AID 686979; further: nearly all actives have a fitted effect of over 55% in size
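Chicken DT40 Tdp1-/- cells stably complemented with human TDP1 were seeded at 400 cells/well in medium containing 20 nM camptothecin, exposed to pin-transferred compounds, and grown at 37 °C for at least 48 hr. Viability was read as ATP luminescence.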
Hits are given with their value. Rows were chosen to be rich in hits. Some 19% of all compounds tested hit in one or more screens of this group. Unless noted, the call rests on the fitted dose curve; in most records, active means well fitted curve in the direction sought with a large enough effect; inconclusive means small, poorly fitted or top-dose-only effect, or another doubt; inactive means no such curve, though single readings can be large; an effect the other way counts as inactive or inconclusive.

Screening CCNc1ncc2nc(-c3ccc(OC)cc3)c(=O)n(CCC#N)c2n1 returned DT40 TDP1 no CPT inactive and DT40 TDP1 CPT inactive.
Screening Cc1ccccc1C(=O)Nc1ccc(N2CCN(C(=O)c3ccco3)CC2)cc1 returned HT1080 IDH1KD tx inactive, HT1080-NT tox inactive, DT40 TDP1 no CPT inconclusive, IL-1B inflam inh inconclusive and DT40 TDP1 CPT inactive.
Screening O=C(/C=C/c1ccccc1Cl)c1ccccc(=O)c1O returned HT1080 IDH1KD tx 12µM, HT1080-NT tox 12µM, DT40 TDP1 no CPT 4.1µM, IL-1B inflam inh -97 and DT40 TDP1 CPT 2.9µM.
O=C(Nc1cccc(S(=O)(=O)NC2=NCCCCC2)c1)c1cc(-c2ccncc2)nc2ccccc12 was read as HT1080 IDH1KD tx inactive, HT1080-NT tox inactive, DT40 TDP1 no CPT 23µM, IL-1B inflam inh inconclusive and DT40 TDP1 CPT inconclusive.
`COc1ccc(Nc2nc(NCc3cccs3)nc3ccsc23)cc1OC` gave HT1080 IDH1KD tx inconclusive, HT1080-NT tox inconclusive, DT40 TDP1 no CPT 18µM, IL-1B inflam inh -87 and DT40 TDP1 CPT 26µM.
CCCCCCCCOC(=O)C1=C(C)Nc2nnnn2C1c1cccs1 (configuration not stated) was read as HT1080 IDH1KD tx inconclusive, HT1080-NT tox inconclusive, DT40 TDP1 no CPT 16µM, IL-1B inflam inh inactive and DT40 TDP1 CPT 16µM.
Screening COc1ccccc1C(=O)N1CCOc2ccc(C(C)(O)CCn3cccn3)cc2C1 (configuration not stated) returned DT40 TDP1 no CPT inactive and DT40 TDP1 CPT inactive.
For O=C(NCCOC(=O)c1c(F)cccc1Cl)c1c(F)cccc1Cl the results were HT1080 IDH1KD tx inactive, HT1080-NT tox inactive, DT40 TDP1 no CPT inconclusive, IL-1B inflam inh inactive and DT40 TDP1 CPT inactive.
For CCc1nc2ccc(C(=O)NCCCN3CCCC3=O)cn2c1N(C)C(=O)COc1ccccc1 the results were HT1080 IDH1KD tx inactive, HT1080-NT tox inactive, DT40 TDP1 no CPT inactive, IL-1B inflam inh inactive and DT40 TDP1 CPT inactive.
Screening O=C(NC1CCCCCCC1)c1ccc(Br)o1 returned HT1080 IDH1KD tx inactive, HT1080-NT tox inactive, DT40 TDP1 no CPT 4.6µM, IL-1B inflam inh inactive and DT40 TDP1 CPT inactive.
`CCOC(=O)C1=C(C)NC(=O)/C1=C\N(C)C` gave HT1080 IDH1KD tx inactive, HT1080-NT tox inactive, DT40 TDP1 no CPT inactive, IL-1B inflam inh inactive and DT40 TDP1 CPT inactive.
Screening O=C1Cc2cc(S(=O)(=O)Nc3ccccc3Cl)cc3c2N1CCC3 returned HT1080 IDH1KD tx inactive, HT1080-NT tox inactive, DT40 TDP1 no CPT inactive, IL-1B inflam inh inactive and DT40 TDP1 CPT inactive.
`Cc1cccc(NC(=S)NCCc2ccccc2)c1C` gave HT1080 IDH1KD tx inactive, HT1080-NT tox inactive, DT40 TDP1 no CPT inconclusive, IL-1B inflam inh inactive and DT40 TDP1 CPT 26µM.
Cc1cc(-n2c(C)nc3ccccc3c2=O)ccc1NC(=O)c1cccc([N+](=O)[O-])c1C was read as DT40 TDP1 no CPT 6.5µM and DT40 TDP1 CPT 13µM.
`CC(C)Oc1cccc(-c2cc(C(=O)N3CCN(S(C)(=O)=O)CC3)c3ccccc3n2)c1` gave HT1080 IDH1KD tx inactive, HT1080-NT tox inactive, DT40 TDP1 no CPT 10.3µM, IL-1B inflam inh inactive and DT40 TDP1 CPT inconclusive.
Screening CCN1CCN(C(=O)Cn2ncc3c4ccccc4n(Cc4ccccc4F)c3c2=O)CC1 returned DT40 TDP1 no CPT 18µM and DT40 TDP1 CPT 15µM.
Screening COc1cc(OC)cc(C(=O)Nc2cccc(C(C)=O)c2)c1 returned HT1080 IDH1KD tx inactive, HT1080-NT tox inactive, DT40 TDP1 no CPT inactive, IL-1B inflam inh inactive and DT40 TDP1 CPT inactive.
O=C(NC(=S)Nc1ccc(N2CCCCC2)cc1)c1ccc2c(c1)OCCO2 was read as HT1080 IDH1KD tx inconclusive, HT1080-NT tox inactive, DT40 TDP1 no CPT 16µM, IL-1B inflam inh inactive and DT40 TDP1 CPT inconclusive.
`CC1CCCC(NC(=O)NC(=O)CCl)C1C` (configuration not stated) gave HT1080 IDH1KD tx inactive, HT1080-NT tox inactive, DT40 TDP1 no CPT 3.7µM, IL-1B inflam inh -63 and DT40 TDP1 CPT 3.7µM.
CCOc1ccccc1NC(=O)CSc1n[nH]c(=O)n1-c1ccccc1 was read as HT1080 IDH1KD tx inactive, HT1080-NT tox inactive, DT40 TDP1 no CPT inconclusive, IL-1B inflam inh inactive and DT40 TDP1 CPT inconclusive.
`CCn1c(NC(=O)/C=C/c2ccc(F)cc2)nc2ccccc21` gave HT1080 IDH1KD tx inactive, HT1080-NT tox inactive, DT40 TDP1 no CPT 23µM, IL-1B inflam inh inactive and DT40 TDP1 CPT inconclusive.
For COc1cccc(C2C(C#N)=C(N)Oc3cc(N)ccc32)c1OC (configuration not stated) the results were HT1080 IDH1KD tx inactive, HT1080-NT tox inactive, DT40 TDP1 no CPT inactive, IL-1B inflam inh inactive and DT40 TDP1 CPT inactive.
`CN(Cc1ccccc1C#N)S(=O)(=O)c1cccs1` gave HT1080 IDH1KD tx inactive, HT1080-NT tox inactive, DT40 TDP1 no CPT inconclusive, IL-1B inflam inh inactive and DT40 TDP1 CPT inactive.
C=C1C[C@@]23CCC4[C@@](C)(CCC[C@@]4(C)C(=O)OC)C2CC[C@]1(OC(C)=O)C3 (some centres not stated) was read as HT1080 IDH1KD tx inactive, HT1080-NT tox inactive, DT40 TDP1 no CPT inconclusive, IL-1B inflam inh inactive and DT40 TDP1 CPT 18µM.
CC(C)(C)NCC(O)CSc1nc(-c2ccc(C(N)=O)s2)cs1 (configuration not stated) was read as DT40 TDP1 no CPT inactive and DT40 TDP1 CPT inactive.
For CCOc1ccc(NC(=O)CC(NCc2ccccn2)C(=O)O)cc1 (configuration not stated) the results were HT1080 IDH1KD tx inactive, HT1080-NT tox inactive, DT40 TDP1 no CPT inactive, IL-1B inflam inh inactive and DT40 TDP1 CPT inconclusive.
Cc1ccc(C)c(NC2=C(c3ccc(C(F)(F)F)cc3)C(=O)c3ccccc32)c1 was read as DT40 TDP1 no CPT 5.8µM and DT40 TDP1 CPT 5.8µM.
